Results reported in the OligoGym collection.

Biological target: TPPP3
Assay: pooled miR-30 sensor sort-seq; sequence = guide strand
Conditions: shRNA
Note: reference of the scale not given here.

Row | Sequence | sensor-assay potency score (higher = more potent)
1 | TTGAACTCCTCATAGTTGATGA | -0.547
2 | TTTTGCTTTAGTGACGCCCACA | -1.34
3 | TTGCAGTCCTTGCACAGCTTGG | -0.971

Biological target: TPRX1
Assay: as above
Conditions: shRNA

Row | Sequence | sensor-assay potency score (higher = more potent)
4 | TGAAGTGAGGGAATAACTGGGT | 0.243
5 | TTGAACCACACCTGCAGCTGTT | -0.741
6 | TTGGAGCTGGGACTGAGCCTGA | -0.894
7 | TGAACCACACCTGCAGCTGTTG | -0.826
8 | TAGGGGTAGGAGCAGCTCTGTG | -1.84
9 | TAGAGTCATCCCCTTCTTGGTA | -0.907
10 | TTTCATTCACAGAGCCACCCTC | -0.302
11 | TTGCCCATAGAGTCATCCCCTT | -0.764
12 | TTCATTCACAGAGCCACCCTCC | -0.83
13 | TGGTGGAGGCTGCAGATCGTGG | -1.98
14 | TCGGGCTTGGGATCTGAGCTGG | -0.605
15 | TTCTTGGTACTGAGAGGTCATG | -1.73

Biological target: TRAFD1
Assay: as above
Conditions: shRNA

Row | Sequence | sensor-assay potency score (higher = more potent)
16 | TTTATGTCACTGAGAGACCTGG | -0.674
17 | TTCTATTGTGGAAAACATCTGA | 0.311
18 | TTCTTCAAACAGATTATTCTGA | 0.585
19 | TTTGCCTTTGCAGTTCTGCTGC | 0.136
20 | TAACTGGTTACTTGCAGCCTGT | -0.902
21 | TTGGTTGGTAGTTCTATTGTGG | -0.193
22 | TTGCACTCTCTTCACCACCCTC | -0.942
23 | TGCAGTTGTCACACAGTCGAGT | -0.879
24 | TTCCTGCTTAGTATCATCCAGG | -0.814
25 | TTGCAGTTGTCACACAGTCGAG | -1.47
26 | TTATTCTGAATTGAAACCTGGG | 0.55

Biological target: TRAPPC2L
Assay: as above
Conditions: shRNA

Row | Sequence | sensor-assay potency score (higher = more potent)
27 | TTCAGCTCGTTCTCCGTAGGGG | 0.103
28 | TATACCTTGTAGTCCTCCGTGG | 0.16
29 | TTGTGTAGCTTCCGGAACATGC | -0.801
30 | TTTCGTTGTCTCGAAGGGCTGT | 0.949
31 | TGTGTAGGAGTTGTGTAGCTTC | 0.492
32 | TTGGAGTTGGTGACGTAGCCGT | -0.459
33 | TTGAGAGAACATGCACAGCTGC | -0.482
34 | TGTAGCTTCCGGAACATGCTGC | 0.0954
35 | TACCTTGTAGTCCTCCGTGGGG | -0.92
36 | TAGTTGAGAGAACATGCACAGC | -1.15
37 | TTCGTTGTCTCGAAGGGCTGTG | 0.76
38 | TTGCACATCACGTCTGTGTAGG | 0.239
